pPAFAH FP inh – pPAFAH enzyme inhibitors, primary screen, biochemical, fluorescence polarization, human; Platelet-activating factor acetylhydrolase (Homo sapiens), Q13093; recombinant pPAFAH, FP-rhodamine probe fluorescence polarization; inhibition, % at 3.39 µM; 330,000 tested, 1.5% active; AID 463082, 2010;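 active = inhibition above the mean inhibition across the screen plus 3 SD, cut at about 25% in these data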;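 also: inhibitors block binding of the rhodamine activity-based probe so polarization drops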
PAFAH1B2 inh – PAFAH1B2 enzyme inhibitors, primary screen, biochemical, fluorescence polarization, human | Platelet-activating factor acetylhydrolase IB subunit alpha2 (Homo sapiens), P68402 | recombinant PAFAH1B2, FP-rhodamine activity probe | inhibition, % at 3.39 µM | 340,000 tested, 1.2% active | AID 492953, 2010;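 active = inhibition above the mean of all tested compounds plus 3 SD, cut at about 24% in these data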
Target sequence (P68402 whole entry, looked up): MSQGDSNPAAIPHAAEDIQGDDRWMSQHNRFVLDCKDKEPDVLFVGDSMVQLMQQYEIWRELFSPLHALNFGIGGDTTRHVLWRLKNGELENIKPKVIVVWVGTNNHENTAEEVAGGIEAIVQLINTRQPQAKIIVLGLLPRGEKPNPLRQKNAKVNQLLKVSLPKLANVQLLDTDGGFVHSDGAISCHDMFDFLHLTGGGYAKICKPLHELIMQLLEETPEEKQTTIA
PAFAH1B3 FP inh – PAFAH1B3 enzyme inhibitors, primary screen, biochemical, fluorescence polarization, human; Platelet-activating factor acetylhydrolase IB subunit alpha1 (Homo sapiens), Q15102; recombinant PAFAH1B3, FP-rhodamine probe; inhibition, % at 3.39 µM; 340,000 tested, 0.28% active; AID 492972, 2010;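 active = inhibition above the screen-wide average of all tested compounds plus 3 SD, cut at about 25% in these data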
Target sequence (Q15102 whole entry, looked up): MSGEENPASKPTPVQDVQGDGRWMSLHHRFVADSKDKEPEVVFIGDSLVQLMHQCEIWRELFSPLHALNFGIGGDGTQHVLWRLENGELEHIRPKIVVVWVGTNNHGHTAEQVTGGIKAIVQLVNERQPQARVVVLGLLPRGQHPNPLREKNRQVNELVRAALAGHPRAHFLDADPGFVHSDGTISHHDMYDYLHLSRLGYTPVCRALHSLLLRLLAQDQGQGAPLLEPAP
Fam108B inh – mouse Fam108B serine hydrolase inhibitors, primary screen, counter-screen for RBBP9 inhibitor project, biochemical, fluorescence polarization | recombinant Fam108B, FP-Rh probe fluorescence polarization | 300,000 tested, 0.33% active | inhibition, % at 9.51 µM;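 active = inhibition above the screen mean inhibition plus 3 SD, computed separately per campaign, cut at about 18% in these data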;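 also: inhibitors lower polarization as less probe binds the enzyme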
PAFAH2 FP inh – PAFAH2 enzyme inhibitors, primary screen, biochemical, fluorescence polarization, human. Platelet-activating factor acetylhydrolase 2, cytoplasmic (Homo sapiens), Q99487. recombinant PAFAH2, FP-rhodamine activity probe. inhibition, % at 3.39 µM. 340,000 tested, 0.99% active. AID 492956, 2010;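 active = inhibition above the mean over all tested compounds plus 3 SD, cut at about 30% in these data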;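 also: inhibitors block probe labeling of enzyme so polarization drops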
PME-1 primary – PME-1 inhibitors via competitive probe labeling, primary screen, biochemical, fluorescence polarization, FP-Rh probe, HTS. AID 2130, 2009. Protein phosphatase methylesterase 1 (Homo sapiens), Q9Y570. inhibition, % at 5.9 µM. recombinant PME-1. 320,000 tested, 0.53% active;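 active = inhibition above the campaign mean of all compounds plus 3 SD, cut at about 26% in these data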;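 also: competitive labeling of PME-1 active site by serine hydrolase directed probe; inhibitors block probe labeling so polarization falls and inhibition rises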
Hits are given with their value; . = inactive; / = not tested or not shown; + = active, no number. A selection: hits, their analogues and other compounds. The true share with any hit is near 2.9%.

SMILES | pPAFAH FP inh | PAFAH1B2 inh | PAFAH1B3 FP inh | Fam108B inh | PAFAH2 FP inh | PME-1 primary
COc1ccc(OC)c(C(=O)CN2CCN(S(=O)(=O)c3ccc(Br)cc3)CC2)c1 | . | 29 | . | . | . | .
Cc1cc2cc(CNC(=O)c3ccc(S(=O)(=O)N4CCCCC4)cc3)ccc2n1C | 31 | . | . | . | . | .
CCc1nnc(NC(=O)CSc2nc(C)c3c(c2C#N)CCCC3)s1 | . | . | . | . | . | 33.5
COc1ccc2oc(C(=O)Nc3ccc(N4CCOCC4)cc3)c(C)c2c1 | 52 | . | . | . | . | .
Cc1ccc(-n2c(C)nn(Cc3ccc([N+](=O)[O-])cc3)c2=O)cc1 | . | . | . | . | . | .
CCCCn1nc(NS(=O)(=O)c2cccc3nonc23)c2cc3cccc(C)c3nc21 | 32 | . | . | . | . | .
CCCc1c(-c2ccc(O)cc2)nn(-c2ccc(O)cc2)c1-c1ccc(O)cc1 | 33 | . | . | . | . | .
O=C(NC(=S)NNC(=O)[C@H]1C[C@@H]1c1ccccc1)c1ccc(F)cc1 | . | . | . | . | . | .
O=C(c1ccc2c(=O)n(Cc3ccccc3)c(=S)[nH]c2c1)N1CCCC1 | . | 26 | . | . | . | .
CCOC(=O)Cc1c(C)nc(Cc2ccc(OC(C)C)cc2)[nH]c1=O | . | . | . | . | . | .
CC1CCC2C(C1)c1sc(=O)[nH]c1SC2(C)C (stereo not given) | . | 68 | . | . | . | .
CCc1cc2cc(C)ccc2nc1SCC(=O)N1CC(=O)Nc2ccccc21 | 29 | . | . | . | . | .
Cc1cccc(C2C3=C(Nc4[nH]n(-c5ccccc5)c(=O)c42)c2ccccc2C3=O)c1 (stereo not given) | / | 52 | . | / | 62 | /
CN1C=CC(=CC=C2C=CC(=O)C=C2)C=C1 | . | . | . | . | . | .
CC(=O)OC1CC(C)N(C(=O)c2ccccc2)c2ccc(C)cc21 (stereo not given) | . | . | . | . | . | .
COC/C=C/C1=CC2=CC(=O)C(C)(OC(=O)c3cnc4ccccc4n3)C(=O)C2=CN1c1ccc(CO)cc1 (stereo not given) | 39 | / | / | . | / | .
CCc1ccc(S(=O)(=O)Nc2ccc(-c3ccc4nnc(C)n4n3)cc2)s1 | . | . | . | / | . | .
COc1ccc(NS(=O)(=O)c2cccc(C(=O)NCC3(N4CCCCC4)CCCCC3)c2)cc1 | 32 | . | . | . | . | .
Cc1nc2c(C)cccn2c(=O)c1NC(=O)c1cccc2ccccc12 | . | . | . | . | . | .
CCOc1cc(C2Nc3ccccc3C(=O)N2c2ccccc2)ccc1O (stereo not given) | . | . | . | . | . | .
S=c1[nH]nc(-c2ccco2)n1/N=C/c1ccc(Cl)cc1Cl | 31.3 | . | . | . | . | .
O=C(CCNC(=O)C1CCN(S(=O)(=O)c2ccc(F)cc2)CC1)NCc1ccc(F)cc1 | . | 27 | . | . | . | .
O=C(CN(c1cccc(Br)c1)S(=O)(=O)c1ccccc1)N/N=C/c1cc([N+](=O)[O-])ccc1O | 25 | / | / | . | / | .
O=C1C2C3C=CC(CO)(O3)C2C(=O)N1c1ccc(-c2ccccc2)cc1 (stereo not given) | 27.8 | / | / | . | / | .
CSCCC(NS(=O)(=O)c1ccccc1F)C(=O)Nc1cccc(C)n1 (stereo not given) | . | . | . | . | . | .
SMILES | pPAFAH FP inh | PAFAH1B2 inh | PAFAH1B3 FP inh | Fam108B inh | PAFAH2 FP inh | PME-1 primary
CC(C)(CN1CCCC1)NS(=O)(=O)c1ccccc1 | . | . | . | . | . | .
Cc1c(OCC(=O)NCC(O)c2ccccc2)ccc2c(-c3ccccc3)cc(=O)oc12 (stereo not given) | . | . | . | . | . | .
CCCCCN(C(=O)CSc1n[nH]c(-c2ccc(C)cc2)n1)c1c(N)n(CCCC)c(=O)[nH]c1=O | . | 29 | . | . | . | .
Cc1[nH]c2ccc(C(=O)NCc3ccccn3)cc2c1C | . | . | . | . | . | .
CN(C)S(=O)(=O)c1cccc(NC(=O)COC(=O)c2cccnc2Cl)c1 | . | . | . | / | . | /
CCOc1ccc(NS(=O)(=O)c2ccc(C(=O)N3CC(C)OC(C)C3)cc2)cc1 (stereo not given) | 29 | . | . | / | . | .
CCc1cc2cc(C)ccc2nc1SCC(=O)NC1CCCC1 | 30 | . | . | . | . | .
O=C(CN1CCN(S(=O)(=O)c2ccc(Br)cc2)CC1)N/N=C/c1ccncc1 | . | 29 | . | . | . | .
N#CCC(=O)NNC(=S)NC(=O)C(c1ccccc1)c1ccccc1 | . | 29 | . | . | . | .
C(=N\Nc1nc2ccccc2[nH]1)/c1cccc2nccnc12 | . | / | / | . | / | .
Clc1nc(CN2CCOCC2)nc2sc3c(c12)CCC3 | . | . | . | . | . | .
N#C/C(=C\c1ccc(O)c(O)c1)C(=O)NCCc1ccccc1 | 27 | 64 | . | . | 36 | .
CCOc1cccc(=O)c2c(C)n(Cc3ccco3)c(C)c12 | 33 | . | . | . | . | .
CC(NC(=O)COC(=O)c1cccnc1Cl)C12CC3CC(CC(C3)C1)C2 (stereo not given) | . | 50.5 | . | / | 44.6 | /
Cc1occc1C(=O)N/N=C/C1=C(N2CCOCC2)C(=C\c2ccc(Cl)cc2)/CC1 | . | . | . | . | . | .
O=C(NCC1CCCO1)c1cccc2c1C(=O)c1ccc(N3CCC(Cc4ccccc4)CC3)cc1S2(=O)=O (stereo not given) | 33 | . | . | / | . | /
CCOc1ccc(NC(=O)/C(C=Nc2ccccc2)=C(\C)O)cc1 | . | . | . | . | . | .
N#CCC(=O)NN=C1CCCCCCCCCCC1 | . | 26 | . | . | . | .
CCOC(=O)c1[nH]c2ccccc2c1NC(C)=O | . | . | . | . | . | .
O=C(O)c1ccccc1C(=O)Nc1cc(C(F)(F)F)ccc1N1CCCC1 | 30 | . | . | . | . | .
O=C(c1ccc(S(=O)(=O)Nc2ccccc2F)cc1)N1CCN(c2ccccn2)CC1 | . | . | . | / | . | /
CNS(=O)(=O)c1cccc(C(=O)NCC2(N3CCCCC3)CCCCC2)c1 | . | . | . | . | . | .
Cc1c(C(N)=O)c(-c2ccccc2)nn1-c1ccccc1 | . | . | . | . | . | .
